Source: PubChem BioAssay

Experiment: E. coli acrAB mutant growth effects, primary screen, E. coli filamentation inducers, strain DRC39, OD650, 24 h (AID 1178);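 also: growth measured as culture turbidity by optical density at 650 nm; test concentration not given here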
Details: higher = more signal, called active from +8 up or from −8 down

z-score, inactive:
CCCNC(=O)[C@@]1(Sc2ccc(C)cc2)CC(=O)N(Cc2ccccc2Cl)[C@@H]1c1ccc(CO)cc1I 0.466, C=CCN1Cc2ccccc2[C@H]2OC(c3ccc(OCCCO)cc3)=N[C@@]2(CCS(=O)(=O)c2ccccc2)C1=O -0.135, [N-]=[N+]=Nc1ccccc1C[C@]1(C(=O)N2CCOCC2)N=C(c2ccc(OCCCO)cc2)O[C@H]1c1ccccc1N=[N+]=[N-] 1.16, C[C@]1(C(=O)O)c2ccccc2C(=O)N(Cc2cc(F)cc(C(F)(F)F)c2)[C@H]1c1ccc(CO)cc1 0.434, CC(C)c1nc2cc(Br)ccc2c(=O)o1 0.692, CN(C)CCCC[C@@H]1NC(=O)[C@H]2C[C@@H](C(=O)O)[C@@H](c3ccc(O)cc3)N2C1=O 0.679, CN1C(=O)C2C(C3CC3)C=C3CN(Cc4cccc(Cl)c4)[C@@H]([C@@H](O)Cc4ccccc4)C3C2C1=O (stereo partly specified) 0.942, C=CCC(OC(C)=O)[C@@H]1[C@@H](N(Cc2ccc(-c3cccc(C(F)(F)F)c3)o2)C(=O)c2ccc(-c3ccccc3)cc2)c2cc(OCCCO)ccc2N1C(=O)c1ccc2ccccc2c1 (stereo partly specified) 0.391, CCCCC(O)C1C=CC2C(=O)N(c3ccccc3)C(=O)C2N1Nc1ccc(C#N)cc1 (stereo unspecified) 0.172, NC(=O)N1C(=O)C2C(C1=O)C1C=C(CCCO)C2C(c2ccc(CN3CCCC3)cc2)N1Cc1sc2ccccc2c1Cl (stereo unspecified) -0.291, CC(C)=CCCC(C)=CC(O)C1C=CC2C(=O)NC(=O)C2N1Nc1ccccn1 (stereo unspecified) -0.222, Cc1ccc(S[C@]2(C(=O)NCCCN(C)C)CC(=O)N(C3Cc4ccccc4C3)[C@@H]2c2ccc(CO)cc2I)cc1 -0.605, COc1ccc(C#Cc2ccc3c(c2)[C@]2(C(=O)N3)[C@H](C(=O)O)[C@H]3C(=O)O[C@H](c4ccccc4)[C@H](c4ccccc4)N3[C@@H]2c2ccccc2OCCO)cc1 0.761, COc1ccc(CCNC(=O)[C@@H]2c3ccccc3C(=O)N(Cc3ccccc3OC)[C@H]2c2ccc(CO)cc2)cc1 0.483, C=CCC(OC(C)=O)[C@@H]1[C@@H](N(Cc2cccc3ccccc23)C(=O)Cc2ccc(OC)cc2)c2cc(OCCCO)ccc2N1C(=O)Cc1ccc2ccccc2c1 (stereo partly specified) 0.685, CC(C)(C)OC(=O)CC[C@@]1(C(=O)NCCN2CCOCC2)N=C(c2ccc(OCCCO)cc2)O[C@@H]1c1ccccc1CN=[N+]=[N-] -0.407, CC(C)NC(=O)[C@@]1(C)c2ccccc2C(=O)N(Cc2ccccc2)[C@H]1c1ccc(CO)cc1 0.4, CN(C)c1ccc(C(O)C2C=CC3C(=O)N(Cc4ccccc4)C(=O)C3N2n2cnnc2)cc1 (stereo unspecified) 0.0571, COc1ccc(C(=O)Nc2ccc(CN3C(=O)[C@@]4(O[C@@H](CCn5cc(CCO)nn5)[C@H]([Si](C)(C)c5ccc(OC)cc5)[C@H]4C)c4ccccc43)cc2)cc1 1.07, CC(C)C[C@H]1NC(=O)C([C@@H](C)OCc2ccccc2)NC(=O)[C@@]23C(=O)N[C@@H](Cc4ccccc4)C2[C@H](C)[C@@]2(C)O[C@H]2C3/C=C/C/C=C\CNC1=O (stereo partly specified) 0.12, COc1ccc([Si](C)(C)[C@@H]2[C@@H](CC(=O)N3CCC[C@H]3CO)O[C@]3(C(=O)N(Cc4cccc(N5CCCCC5=O)c4)c4ccccc43)[C@H]2C)cc1 0.894, CO[C@H]1O[C@H](CO)[C@@H](OC(=O)Nc2ccccc2-c2ccccc2)[C@H](OC(=O)Nc2ccccc2)[C@H]1OC(=O)Nc1ccccc1 1.15, CCCCC(O)C1C=CC2C(=O)N(c3ccccc3)C(=O)C2N1Nc1ccc([N+](=O)[O-])cc1 (stereo unspecified) 0.356, C=CCNC(=O)[C@@H]1[C@H]2C(=O)O[C@H](c3ccccc3)[C@H](c3ccccc3)N2[C@H](c2ccc(OCCO)cc2)[C@@]12C(=O)Nc1ccc(C#CC3(O)CCCCCC3)cc12 -0.347, CN1C(=O)C2C(C1=O)C1C=C(c3ccc(CO)cc3)C2C(C2CC2)N1C (stereo unspecified) -0.453, COC(=O)[C@@]1(Cc2ccc(F)cc2)[C@H]2c3cc(C(=O)N4CCCC4)n(Cc4ccccn4)c3C[C@H]2CN1C(=O)c1ccccc1 -0.81, NC(=O)N1C(=O)C2C(C1=O)C1C=C(CCCO)C2C(c2ccc(CN3CCCC3)cc2)N1Cc1cc2c(cc1Br)OCO2 (stereo unspecified) -0.672, CCCCN1CC=CC23O[C@@H]4/C=C\CCCOC(=O)C4[C@H]2C(=O)N(C(CO)C(C)C)[C@@H]3C1=O (stereo partly specified) 0.116, O=C1O[C@H](c2ccccc2)[C@H](c2ccccc2)N2[C@H]1[C@@H](C(=O)N1CCN(c3ncccn3)CC1)[C@]1(C(=O)Nc3ccc(C#CCCO)cc31)[C@H]2c1ccc(O)cc1 -0.386, O=C1NC(=O)C2C1C=CC(C(O)c1ccc([N+](=O)[O-])cc1)N2Nc1ccccn1 (stereo unspecified) -0.16, O=C1C2C=CC(C(O)c3ccc([N+](=O)[O-])cc3)N(Nc3ccccc3F)C2C(=O)N1c1ccccc1 (stereo unspecified) -0.892, COc1ccc([Si](C)(C)[C@@H]2[C@@H](CC(=O)N(CCO)Cc3ccccc3)O[C@]3(C(=O)N(Cc4ccc(I)cc4)c4ccccc43)[C@H]2C)cc1 -0.318, CN1C(=O)C2C(C1=O)C1C=C(CCCO)C2C(C2CC2)N1Cc1cccc(OC(F)(F)F)c1 (stereo unspecified) 0.492, CCOC(=O)C[C@H]1[C@H](OC(=O)c2cc3ccccc3oc2=O)[C@@H](NC(=O)CC(C)C)c2cc(OCCCO)ccc2N1C(=O)Cc1ccc(OC)cc1 -0.715, NC(=O)N1C(=O)C2C(C1=O)C1C=C(CCCO)C2C(C2CC2)N1Cc1sc2ccccc2c1Cl (stereo unspecified) 0.718, COCCn1c(C(=O)N(C)C)cc2c1C[C@H]1CN(C(=O)c3ccccc3)[C@@](Cc3ccc(OC)cc3)(C(=O)OC)[C@@H]21 -0.134
